Screening data: PubChem, Columbia University Molecular Screening Center
VCAM1 TNFa pot: TNF alpha stimulated VCAM1 expression potentiation. HUVEC TNFa-stimulated VCAM-1 immunofluorescence, high-content imaging; scaled per plate to unstimulated/TNFa-only wells. activation, % at 2 µM. 93,000 tested, 0.19% active;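 active = activation above the screen mean plus 3 SD, with well images confirming the hit on visual review, cut at about 28% in these data, passing the limit was not always enough; inconclusive = activation above that limit but images do not confirm it; inactive = activation not above that limit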;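 note: signal is the number of cytoplasmic VCAM-1 stained grains per positive cell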
VCAM1 pot confirm: potentiators of TNFa-induced VCAM1 expression, confirmation, imaging, HUVEC, triplicate retest; shares compounds with VCAM1 TNFa pot; HUVEC TNFa-stimulated VCAM-1 immunofluorescence imaging; activation, % at 2 µM; 230 tested, under 10 active;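 active = activation above 30% in triplicate retests at 2 µM, then confirmed by visual review of the well images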;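 note: scaled per plate between unstimulated and TNFa-stimulated DMSO control wells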
Starred values were filed as active, the others as inactive; ? = inconclusive. The list is a sample of the results.

SMILES	VCAM1 TNFa pot	others
CCOC(=O)c1[nH]c2ccc(OC)cc2c1C	-4.2
OC(CN1C2=NCCN2c2ccccc21)c1ccc2c(c1)OCO2 (stereo unspecified)	-6.2
CSC1=C(C#N)C(c2ccc(C)s2)CC(=O)N1 (stereo unspecified)	-0.2
CC(C)Cc1nnc(NC(=O)CSc2ncn[nH]2)s1	-21.5
O=C(c1ccc([N+](=O)[O-])cc1)N(Cc1ccc(Cl)cc1)N1C(=O)CCCC1=O	-46.3
CC(C)C(=O)Nc1ccc(C(=O)NNC(=O)NC2CCCCC2)cc1	-36.1
c1ccc(Cn2nnnc2C(c2cccnc2)N2CCN(C3CCCCC3)CC2)cc1 (stereo unspecified)	-2.7
CCN1C(=O)/C(=C/C=C2/SCCN2C)SC1=S	4.4
COc1ccc(S(=O)(=O)NCC2CCC(C(=O)N3CCC4(CC3)OCCO4)CC2)cc1 (stereo unspecified)	?	VCAM1 pot confirm=-16.9
O=C(C1CCN(C2CC(=O)N(c3ccc(Cl)cc3)C2=O)CC1)N1CCOCC1 (stereo unspecified)	7.4
CCN1C(=O)c2c(C)nc3ccccc3c2C1=O	9.9
CC1OC(Nc2cccc3ccccc23)C(O)C(O)C1O (stereo unspecified)	?	VCAM1 pot confirm=-0.5
O=C(c1cc2cc(Br)cc(Br)c2oc1=O)N1CCCC1	-9.3
CCn1c2c(c3cc(OCC(C)C)ccc31)CCCC2=O	47.0*	VCAM1 pot confirm=-10.6
COc1cc(OC)cc(-c2nnc(SCc3cccnc3)o2)c1	8.5
CCO/C=C1/C(=O)N(C(C)=O)c2ccccc21	18.4
Clc1cccc(OCCn2cncn2)c1Cl	?	VCAM1 pot confirm=-9.8
COC(=O)c1sccc1NC(=O)CCC1CCCCC1	30.1
CC(NC(=O)COC(=O)Cc1ccsc1)C1CC2CCC1C2 (stereo unspecified)	-88.1
CCn1c(CNC(=O)C(C)(C)C)nc2ccccc21	-5.9
CCCN1CCN(S(=O)(=O)c2ccc(OC)c(Br)c2)CC1	-0.4
O=C1CCCN1CCC1CCN(C(=O)Nc2ccccc2)CC1	-6.4
Cn1nc(C(=O)Nc2cccc(C(F)(F)F)c2)ccc1=O	-33.6
O=C(Nc1ccccc1)N1CCC(n2c(=O)[nH]c3ccccc32)CC1	-1.7
CCOC(=O)C1CCCN(C(=O)c2sc3nc(-c4ccc(F)cc4)cn3c2C)C1 (stereo unspecified)	1.5
SMILES	VCAM1 TNFa pot	others
CC(C)c1nc(NCC2CCCO2)c(C#N)c2c1COC(C)(C)C2 (stereo unspecified)	-20.9
CCNc1cc(N2CCN(S(=O)(=O)c3ccc4c(c3)CCCC4)CC2)ccc1[N+](=O)[O-]	4.9
Cc1c(O)c(CN2CCCCC2)cc2c3c(c(=O)oc12)CCC3	-16.6
COC(=O)c1ccccc1NC(=O)N1CCN(S(=O)(=O)c2ccc(Cl)cc2)CC1	-10.0
O=C(CSc1nnnn1-c1ccccc1Cl)Nc1ccc2c(c1)OCCO2	-2.2
Cc1ccc(S(=O)(=O)Cn2nnnc2C(C(C)C)N2CCN(c3nc4ccccc4s3)CC2)cc1 (stereo unspecified)	-50.5
COc1ccc(NC(=O)CSc2nccc(C)n2)cc1	31.5
COc1ccc(/C(N)=N/OC(=O)c2cccc([N+](=O)[O-])c2C)cc1OC	-16.1
COC(=O)C1=C(C)OC(N)=C(C#N)C1C1CCCCC1 (stereo unspecified)	-2.1
COc1cc(NC(=O)C2CC(c3cccc(OC)c3OC)=NO2)cc(OC)c1OC (stereo unspecified)	-4.8
CC(=O)Oc1ccc(-c2csnn2)cc1	-6.1
Nc1nn(S(=O)(=O)c2cccc3nsnc23)cc1-c1ccc(Br)cc1	2.0
C/C(=N\O)C1/C(=N/O)CC2C1C2(C)C (stereo unspecified)	-10.9
Cc1occc1C(=O)Nc1ccc2c(c1)CCC2	-6.0
COc1cc(OC)cc(C(=O)n2nc(C)cc2C)c1	-6.9
CCOC(=O)c1ccc(NC(=O)CSc2nnc(C3CCCCC3)n2C)cc1	10.7
COc1ccccc1CC(=O)N1CCCc2ccccc21	-19.2
COc1cc(OC)cc(-c2nnc(SCC(=O)N3c4ccccc4Sc4ccccc43)o2)c1	5.9
CCc1nc(OCc2ccco2)c2sc3nc4c(cc3c2n1)COC(C)(C)C4	-10.3
CCOC(=O)N1CCN(c2c(NCc3ccccn3)c(=O)c2=O)CC1	-9.7
C=CCn1c(N)c(C(=O)NC2CCCCC2)sc1=S	-8.3
COc1ccccc1N(C)S(=O)(=O)c1ccc(C(=O)NCC(C)C)cc1	-74.5
Cc1nc(NCc2ccccc2)[nH]c(=O)c1CCC(C)C	?	VCAM1 pot confirm=-16.4
Cn1cnnc1SCC(=O)Nc1ccccc1C(=O)NC1CC1	35.8*	VCAM1 pot confirm=-13.4
COc1ccc2oc(=O)c(C(=O)NCc3cccnc3)cc2c1	14.9
SMILES	VCAM1 TNFa pot	others
COc1ccc(OC)c(C(=O)c2nc3c(n2O)CCCCC3)c1	-12.8
CCN(CC)C(=O)N1c2ccccc2CC(N(CC)CC)c2ccccc21 (stereo unspecified)	2.4
CN(C)S(=O)(=O)N(CC(=O)Nc1ccc2ccccc2c1)c1ccccc1	8.5
CCCNC(=O)c1ccccc1NC(=O)c1ccccc1N(C)S(C)(=O)=O	6.4
O=C(NCC1CCCO1)C1CCC(=O)N1Cc1ccccc1Cl (stereo unspecified)	5.6
Cn1c(/C(C#N)=N/O)nc2ccccc21	-4.4
Cc1cccc(C2Nc3ccccc3C(=O)N2c2ccc(F)cc2)n1 (stereo unspecified)	6.7
Cc1cccc(NC(=S)NNC(=O)c2csc(C(C)C)c2)c1	-9.0
CCOc1ccc(-c2nc(S(=O)(=O)c3ccccc3)c(NCc3cccnc3)o2)cc1	-7.9
COc1ccc(C(=S)N2CCN(C)CC2)cc1Br	37.5*	VCAM1 pot confirm=-21.5
CC(Oc1ccc(Cl)cc1Cl)C(=O)Nc1ccc2oc(-c3ccncc3)nc2c1 (stereo unspecified)	5.9
O=C(Cc1ccsc1-c1ccccc1)NO	6.7
COc1ccc(OCCCN2CCCC(C)C2)cc1 (stereo unspecified)	8.5
Cc1ccnc(SCC(=O)N2CCN(c3ccccc3)CC2)n1	24.9
COc1cc(C(=O)N2CCN(c3cc(Cl)ccc3Cl)CC2)cc(OC)c1OC	-57.5
CC(=O)c1cccc(NC(=O)c2ccc(S(=O)(=O)N3CCCCC3)cc2)c1	2.9
C=CCNC(=O)c1onc(CSc2ccccc2C)c1C(=O)O	1.3
COc1ccc(Br)cc1-c1noc(-c2ccccc2)n1	1.9
Cc1ccc(OC(=O)CCC(=O)OCCCC(F)(F)C(F)(F)F)cc1	?	VCAM1 pot confirm=-7.9
O=C(Nc1ccccc1)C1=C(O)CC(c2ccoc2)CC1=Nc1ccccc1 (stereo unspecified)	-9.7
Cc1nc(Nc2ccccc2)[nH]c(=O)c1CCC(C)C	?	VCAM1 pot confirm=2.6
CC(=O)Nc1cccc(NC(=O)c2cc3ccccc3o2)c1	-5.6
Cc1ccc(C(=O)NCC(=O)NCC(=O)OCC(=O)c2ccc([N+](=O)[O-])cc2)cc1	0.2
Cc1cc(N2CCOCC2)nc(SCc2ccc(Cl)cc2Cl)n1	-6.4
CCC(Oc1ccccc1)C(=O)N1CCN(c2ccccn2)CC1 (stereo unspecified)	0.7
SMILES	VCAM1 TNFa pot	others
CCCCCCOC(=O)C1=C(C)NC(=O)NC1c1ccc(O)cc1 (stereo unspecified)	5.6
CCOC(=O)c1[nH]c(C)c(/C(O)=C2\C(=O)C(=O)N(CCCN(C)C)C2c2ccncc2)c1C (stereo unspecified)	-0.2
COC(=O)c1ccccc1N1C(=O)[C@@H]2C(c3ccc(Br)cc3)=NO[C@@H]2C1=O	7.2
CC/C(=N\NC(=O)CNC(=O)/C=C/c1ccco1)c1ccccc1	-35.4
COCc1cc(Sc2c(Cl)cccc2Cl)nc(-c2ccccc2)n1	7.5
COc1ccc(OC)c(NC(=O)C2CCN(Cc3cnn(-c4ccccc4)c3-n3cccc3)CC2)c1	9.7
